Assay results: PubChem BioAssay AID1159580 (chemical genetic matrix, 2015)
“And” between values parts separate entries of the source, which are not always exact repeats. Equal entries are not always repeated. The campaign covered roughly 5,500 compounds. About 2,000 (36%) were called active. Another 18% or so got no clear call; they are omitted. Rule as the data show it: active = normalized growth mostly below about 0.91 (no sharp cut-off); inconclusive = no clear call, values can overlap the other calls; inactive = mostly above about 0.92. The list shows a part of the results.

Test: chemical genetic growth profiling, strain panel (AID 1159580);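 also: tested at 20 µM; growth read once vehicle control cultures reached saturation at 30 °C; 1 = growth at the plate median or of vehicle wells; lower values mean less growth of the strain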
Settings: S. cerevisiae deletion strains, growth OD

Measured: normalized growth

C=C1[C@H]2CC[C@@]3(C)[C@H](c4ccoc4)OC(=O)C[C@]13O[C@H]1C[C@H](O)C(C)(C)[C@H](CC(=O)OC)[C@]12C
inactive: locus YAL021C, strain ccr4, stronger effect = lower value 0.998 | locus YAL026C, strain drs2, stronger effect = lower value 1.05 | locus YAL030W, strain snc1, stronger effect = lower value 1.02 | locus YBL061C, strain skt5, stronger effect = lower value 1.02 | locus YBR009C, strain hhf1, stronger effect = lower value 1.01 | locus YBR021W, strain FUR4, stronger effect = lower value 0.985 | locus YBR023C, strain chs3, stronger effect = lower value 1.01 | locus YBR171W, strain sec66, stronger effect = lower value 1.02 | locus YBR229C, strain ROT2, stronger effect = lower value 0.999 | locus YBR231C, strain swc5, stronger effect = lower value 1.04 | locus YBR279W, strain paf1, stronger effect = lower value 1.02 | locus YCL011C, strain gbp2, stronger effect = lower value 1.01 | locus YCL016C, strain dcc1, stronger effect = lower value 1 | locus YCL029C, strain bik1, stronger effect = lower value 1.01 | locus YCL061C, strain MRC1, stronger effect = lower value 1.03 | locus YCL069W, strain vba3, stronger effect = lower value 1.02 | locus YCR088W, strain abp1, stronger effect = lower value 1.02 | locus YDL005C, strain med2, stronger effect = lower value 1.02 | locus YDL035C, strain GPR1, stronger effect = lower value 1 | locus YDL040C, strain nat1, stronger effect = lower value 1.02 | locus YDL074C, strain BRE1, stronger effect = lower value 0.99 | locus YDL101C, strain DUN1, stronger effect = lower value 1 | locus YDL134C, strain PPH21, stronger effect = lower value 1 | locus YDL185W, strain tfp1, stronger effect = lower value 1.03 | locus YDL192W, strain arf1, stronger effect = lower value 1.02 | locus YDR001C, strain nth1, stronger effect = lower value 1.02 | locus YDR069C, strain doa4, stronger effect = lower value 1.03 | locus YDR101C, strain arx1, stronger effect = lower value 1.01 | locus YDR137W, strain rgp1, stronger effect = lower value 0.975 | locus YDR159W, strain sac3, stronger effect = lower value 1.04 | locus YDR162C, strain NBP2, stronger effect = lower value 1.01 | locus YDR195W, strain ref2 1.03 | locus YDR297W, strain sur2, stronger effect = lower value 1.03 | locus YDR318W, strain mcm21, stronger effect = lower value 1.02 | locus YDR334W, strain swr1, stronger effect = lower value 1.02 | locus YDR335W, strain msn5, stronger effect = lower value 1.02 | locus YDR388W, stronger effect = lower value 1.02 | locus YDR392W, strain spt3, stronger effect = lower value 0.927 | locus YDR502C, strain sam2, stronger effect = lower value 1.02 | locus YEL003W, strain gim4, stronger effect = lower value 1.03 | locus YEL037C, strain rad23, stronger effect = lower value 1.01 | locus YEL061C, strain CIN8 (second series), stronger effect = lower value 1.02 | locus YEL061C, strain CIN8, stronger effect = lower value 0.998 | locus YER015W, strain faa2, stronger effect = lower value 1.03 | locus YER016W, strain bim1, stronger effect = lower value 1.02 | locus YER110C, stronger effect = lower value 1.02 | locus YER111C, strain swi4, stronger effect = lower value 1.03 | locus YER155C, strain BEM2 (second series), stronger effect = lower value 1.04 | locus YER155C, strain BEM2, stronger effect = lower value 1 | locus YER167W, strain BCK2, stronger effect = lower value 1 | locus YFR010W, strain ubp6, stronger effect = lower value 1.04 | locus YGL078C, strain dbp3, stronger effect = lower value 1.02 | locus YGL086W, strain mad1, stronger effect = lower value 1 | locus YGL167C, strain pmr1, stronger effect = lower value 1.02 | locus YGL173C, strain kem1, stronger effect = lower value 1.04 | locus YGL227W, strain vid30, stronger effect = lower value 1.03 | locus YGL240W, strain doc1, stronger effect = lower value 1.02 | locus YGL248W, strain PDE1, stronger effect = lower value 0.999 | locus YGL253W, strain hxk2, stronger effect = lower value 1.03 | locus YGR078C, strain PAC10, stronger effect = lower value 0.999 | locus YGR135W, strain pre9, stronger effect = lower value 1.02 | locus YGR252W, strain gcn5, stronger effect = lower value 1.02 | locus YHR013C, strain ard1, stronger effect = lower value 1 | locus YHR027C, strain rpn1, stronger effect = lower value 1.02 | locus YHR030C, strain SLT2, stronger effect = lower value 0.986 | locus YHR079C, strain IRE1 (second series), stronger effect = lower value 1.02 | locus YHR079C, strain IRE1, stronger effect = lower value 0.977 | locus YHR094C, strain hxt1, stronger effect = lower value 1.02 | locus YHR129C, strain ARP1, stronger effect = lower value 1.01 | locus YHR142W, strain chs7, stronger effect = lower value 1.01 | locus YHR200W, strain rpn10, stronger effect = lower value 1 | locus YIL066C, strain RNR3, stronger effect = lower value 1.01 | locus YIL073C, strain SPO22, stronger effect = lower value 1.07 | locus YIL125W, strain kgd1, stronger effect = lower value 1.01 | locus YIR030C, strain dcg1, stronger effect = lower value 1.02 | locus YJL092W, strain hpr5, stronger effect = lower value 1.03 | locus YJL095W, strain BCK1 (second series), stronger effect = lower value 1.02 | locus YJL095W, strain BCK1, stronger effect = lower value 1 and 0.979 | locus YJL115W, strain asf1, stronger effect = lower value 1.02 | locus YJL129C, strain trk1, stronger effect = lower value 1.02 | locus YJL134W, strain LCB3, stronger effect = lower value 1.01 | locus YJL154C, strain vps35, stronger effect = lower value 1.02 | locus YJL164C, strain tpk1, stronger effect = lower value 1 | locus YJL166W, strain qcr8, stronger effect = lower value 1.03 | locus YJL168C, strain set2, stronger effect = lower value 1.02 | locus YJL187C, strain SWE1 (second series), stronger effect = lower value 1 | locus YJR043C, strain POL32, stronger effect = lower value 0.991
